In PubChem BioAssay (Tox21):
Several values for one entry are separate records, joined by “and”; a condition that tells them apart may be missing. Equal entries are not always repeated. Records with an inconclusive call do not appear. More than one record can exist for a structure, and the calls need not agree. Activity calls are given as the source filed them. Unless noted, calls follow the shape of the dose curve; as a rule, active = well fitted curve in the direction sought with a large enough effect in the repeat runs; inconclusive = weak or mixed curves; inactive = no such curve, though single readings can be large; an effect the other way counts as inactive or inconclusive.

Tests used:
[1] = qHTS assay to identify small molecule agonists of the hypoxia (HIF-1) signaling pathway - cell viability counter screen (AID 1224844; calls by dose curve; also: nearly all actives have a fitted effect of over 50% in size)
Outline: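 HRE-bla ME-180 cells, 2,000/well in 0.5% dialyzed FBS medium, treated 17 h at 37C with compounds. Viability read in the same wells as the bla reporter, by CellTiter-Glo luminescence after 30 min at room temperature.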

[2] = qHTS assay to identify small molecule agonists of H2AX (AID 1224845; active = well fitted activation curve with a large enough effect in the signal ratio in the repeat runs, not every such curve was filed as active; the % refers to the signal ratio)
Outline: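 Wild-type CHO-K1 cells plated overnight, then exposed 3 hr at 37C to compounds at 15 concentrations (0.76% DMSO). Lysed, then HTRF anti-pH2AX(S139)-cryptate/anti-H2AX-d2 detection after 24 hr at room temperature; emissions 665 and 620 nm.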

[3] = qHTS assay to identify small molecule agonists of the hypoxia (HIF-1) signaling pathway (AID 1224846; active = well fitted activation curve with a large enough effect in the signal ratio in the repeat runs, not every such curve was filed as active; the % refers to the signal ratio)
Outline: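 HRE-bla ME-180 beta-lactamase reporter cells in medium with 0.5% dialyzed FBS, pre-incubated 5 h then exposed to compounds 17 h at 37C, 5% CO2; reporter induction read with CCF4-AM FRET substrate.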

[4] = qHTS assay to identify small molecule agonists of H2AX - cell viability counter screen (AID 1224847; calls by dose curve; also: top concentration of the series differs between compounds; nearly all actives have a fitted effect of over 30% in size)
Outline: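 After overnight plating of 1000 CHO-K1 cells per well, a 15-concentration compound series was applied for 3 hr at 37C. Luminescence from CellTiter-Glo, read following 30 min at room temperature, reflected cell viability.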

[5] = qHTS RealTime-Glo MT Cell Viability Assay in HepG2 cells - 24 hour (AID 1224867); also: nearly all actives have a fitted effect of over 50% in size
Outline: (§1)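 HepG2 cells (600/well) were dispensed with RealTime-Glo reagents, incubated 5 h at 37 °C, then treated with compounds in DMSO for up to 40 h. Nonlytic NanoLuc luminescence reflecting viable cells was read at each stated time point.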

[6] = qHTS RealTime-Glo MT Cell Viability Assay in HEK293 cells - 32 hour (AID 1224868); also: top concentration of the series differs between compounds; nearly all actives have a fitted effect of over 50% in size
Outline: (§2)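 HEK293 cells seeded with NanoLuc/prosubstrate reagent, rested 5 h at 37 C, then dosed and kept at 37 C up to 40 h. Nonlytic real-time luminescence from viable cells read at 0, 8, 16, 24, 32 and 40 h.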

[7] = A CellTox Green Cytotoxicity Assay to monitor cytotoxicity in HEK293 cells - 0 hour (AID 1224869); also: nearly all actives have a fitted effect of over 50% in size
Outline: (§3)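 HEK293 cells, 600/well, were preincubated 5 hours and then exposed to compounds at 37 C for up to 40 hours. A cell-impermeant cyanine dye staining dead-cell DNA was read by fluorescence at 0, 8, 16, 24, 32 and 40 h time points.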

[8] = qHTS RealTime-Glo MT Cell Viability Assay in HepG2 cells - 40 hour (AID 1224870); also: nearly all actives have a fitted effect of over 50% in size
Outline: (§4)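 HepG2 cells mixed with RealTime-Glo MT reagents (NanoLuc plus cell-permeant prosubstrate) were seeded at 600 cells/well, incubated 5 h at 37 C/5% CO2, then pinned with compounds in DMSO; nonlytic luminescence tracked viability during 40 h treatment.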

[9] = A CellTox Green Cytotoxicity Assay to monitor cytotoxicity in HEK293 cells - 40 hour (AID 1224871); also: nearly all actives have a fitted effect of over 45% in size; also: potency is read from the fitted curve at half-maximal effect
Outline: as §3

[10] = qHTS RealTime-Glo MT Cell Viability Assay in HEK293 cells - 16 hour (AID 1224872)
Outline: as §2

[11] = qHTS RealTime-Glo MT Cell Viability Assay in HepG2 cells - 8 hour (AID 1224873); also: nearly all actives have a fitted effect of over 55% in size
Outline: as §4

[12] = A CellTox Green Cytotoxicity Assay to monitor cytotoxicity in HEK293 cells - 24 hour (AID 1224875); also: nearly all actives have a fitted effect of over 45% in size
Outline: as §3

[13] = A CellTox Green Cytotoxicity Assay to monitor cytotoxicity in HepG2 cells - 16 hour (AID 1224876); also: nearly all actives have a fitted effect of over 45% in size; also: potency is read from the fitted curve at half-maximal effect
Outline: (§5)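 HepG2 cells, 600/well, preincubated 5 h with CellTox Green dye, then exposed to Tox21 compounds in DMSO at 37 C for up to 40 h. Dead-cell DNA fluorescence read at the indicated time point.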

[14] = qHTS RealTime-Glo MT Cell Viability Assay in HepG2 cells - 32 hour (AID 1224877); also: nearly all actives have a fitted effect of over 55% in size
Outline: as §1

[15] = A CellTox Green Cytotoxicity Assay to monitor cytotoxicity in HepG2 cells - 24 hour (AID 1224878); also: nearly all actives have a fitted effect of over 45% in size
Outline: as §5

[16] = A CellTox Green Cytotoxicity Assay to monitor cytotoxicity in HepG2 cells - 40 hour (AID 1224879); also: nearly all actives have a fitted effect of over 40% in size; also: potency is read from the fitted curve at half-maximal effect
Outline: as §5

[17] = qHTS RealTime-Glo MT Cell Viability Assay in HEK293 cells - 0 hour (AID 1224880)
Outline: (§6)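 600 cells/well were plated with the nonlytic NanoLuc/prosubstrate reagent, pre-incubated 5 h, then given 23 nL of compound in DMSO. Incubation at 37 C for 40 h, with luminescence from viable-cell-reduced substrate read repeatedly from 0 h.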

[18] = qHTS assay to identify small molecule agonists of the estrogen related receptor (ERR) signaling pathway from Tox21 library (AID 1224849; calls by dose curve; also: nearly all actives have a fitted effect of over 15% in size); details: ERR reporter cell line, ONE-Glo luciferase, 18 h
Outline: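 ERR reporter cells (NTP line) pre-incubated 6 hours at 37 C, then exposed to compounds for 18 hours at 37 C. ONE-Glo luciferase luminescence was read after 30 minutes at room temperature.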

[19] = qHTS RealTime-Glo MT Cell Viability Assay in HEK293 cells - 40 hour (AID 1224874); details: RealTime-Glo luminescence; max response: stronger effect = lower value; also: nearly all actives have a fitted effect of over 50% in size
Outline: as §6

[20] = qHTS assay to identify small molecule antagonists of the estrogen related receptor (ERR) signaling pathway from Tox21 library (AID 1224848); also: nearly all actives have a fitted effect of over 50% in size
Outline: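 Screening used an ERR reporter line supplied by NTP, exposed for 18 h at 37 C to library compounds delivered in DMSO. Signal was luciferase luminescence developed with ONE-Glo at room temperature for 30 min.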
% is scaled to controls: 0 for no effect and ±100 for the full control effect.

CCCC(CCC)C(=O)O
inactive: Potency [1] | outcome [2] | outcome [3] | outcome [4] | Potency [5] | Potency [6] | outcome [7] | Potency [8] | Potency [9] | Potency [10] | outcome [11] | Potency [12] | Potency [13] | Potency [14] | Potency [15] | Potency [16] | Potency [17]

CCCCOC(=O)CC(CC(=O)OCCCC)(OC(C)=O)C(=O)OCCCC
inactive: Potency [1] | outcome [2] | outcome [3] | outcome [4] | activity change, positive = activation ([18]; at 42.5 µM (top of the series)) -18.7% | activity change, positive = activation ([18]; at 92.4 µM (top of the series)) -11.9% and -24.8% | Potency [5] | Potency [6] | outcome [7] | Potency [8] | Potency [9] | Potency [10] | outcome [11] | Potency [12] | Potency [13] | Potency [14] | Potency [16] | Potency [17]

O=C(c1ccccc1)c1ccccc1
inactive: Potency [1] | outcome [2] | outcome [3] | outcome [4] | Potency [5] | Potency [6] | outcome [7] | Potency [8] | Potency [9] | Potency [10] | outcome [11] | max response [19] -7.38% and -0.339% and 9.06% | Potency [12] | Potency [13] | Potency [14] | Potency [16] | Potency [17]

CCCNC(=O)NS(=O)(=O)c1ccc(Cl)cc1
inactive: Potency [1] | outcome [2] | outcome [3] | outcome [4] | Potency [5] | Potency [6] | outcome [7] | Potency [8] | Potency [9] | Potency [10] | outcome [11] | Potency [12] | Potency [13] | Potency [14] | Potency [15] | Potency [16] | Potency [17]

O=C(O)/C=C\C(=O)O
inactive: Potency [1] | outcome [2] | outcome [3] | outcome [4] | Potency [5] | Potency [6] | outcome [7] | Potency [8] | Potency [9] | Potency [10] | outcome [11] | max response [19] 3.82% and 7.29% and 0.357% | Potency [12] | Potency [13] | Potency [14] | Potency [16] | Potency [17]

CC1(C)[C@@H]2CC[C@@]1(C)C(=O)C2
inactive: Potency [1] | outcome [2] | outcome [3] | outcome [4] | Potency [20] | activity change, positive = activation ([18]; at 42.5 µM (top of the series)) 1.44% | activity change, positive = activation ([18]; at 92.4 µM (top of the series)) 5.63% and 2.83% | Potency [5] | Potency [6] | outcome [7] | Potency [8] | Potency [10] | outcome [11] | Potency [12] | Potency [13] | Potency [14] | Potency [15] | Potency [16] | Potency [17]
inactive and 7.56 µM (active): Potency [9]

NC(N)=O
inactive: Potency [1] | outcome [2] | outcome [3] | outcome [4] | Potency [5] | Potency [6] | outcome [7] | Potency [8] | Potency [9] | Potency [10] | outcome [11] | max response [19] 7.94% and 4.18% and 0.0917% | Potency [12] | Potency [13] | Potency [14] | Potency [16] | Potency [17]

CCCCCCCCCCCCCCCC(=O)O
inactive: Potency [1] | outcome [2] | outcome [3] | outcome [4] | Potency [5] | Potency [6] | outcome [7] | Potency [8] | Potency [9] | Potency [10] | outcome [11] | Potency [12] | Potency [13] | Potency [14] | Potency [15] | Potency [16] | Potency [17]

CNC[C@H](O)c1cccc(O)c1
inactive: Potency [1] | outcome [2] | outcome [3] | outcome [4] | Potency [20] | activity change, positive = activation ([18]; at 42.5 µM (top of the series)) 5.4% | activity change, positive = activation ([18]; at 92.4 µM (top of the series)) -1.31% and 0.843% | Potency [5] | Potency [6] | outcome [7] | Potency [8] | Potency [9] | Potency [10] | outcome [11] | max response [19] 8.72% and 5.33% and 3.68% | Potency [12] | Potency [13] | Potency [14] | Potency [16] | Potency [17]

NS(=O)(=O)c1cc(C(=O)O)c(NCc2ccco2)cc1Cl
inactive: Potency [1] | outcome [2] | outcome [3] | outcome [4] | Potency [20] | Potency [5] | Potency [6] | outcome [7] | Potency [8] | Potency [9] | Potency [10] | outcome [11] | Potency [12] | Potency [14] | Potency [17]
19.6 µM (active) and inactive: Potency [16]
22 µM (active) and inactive: Potency [13]

O=C(O)CCCCC(=O)O
inactive: Potency [1] | outcome [2] | outcome [3] | outcome [4] | Potency [5] | Potency [6] | outcome [7] | Potency [8] | Potency [9] | Potency [10] | outcome [11] | max response [19] 4.36% and 16.9% and 2.15% | Potency [12] | Potency [13] | Potency [14] | Potency [16] | Potency [17]

O=S(=O)(O)c1ccc2cc(O)ccc2c1
inactive: Potency [1] | outcome [2] | outcome [3] | outcome [4] | Potency [5] | Potency [6] | outcome [7] | Potency [8] | Potency [9] | Potency [10] | outcome [11] | max response [19] -0.603% [middle of 4 runs] | Potency [12] | Potency [13] | Potency [14] | Potency [16] | Potency [17]
